Among all 200,000 compounds or so, about 65 (0.03%) were called active.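 How the source made its calls: active means over 50% inhibition of tissue-nonspecific alkaline phosphatase at 20 µM in the single-dose screen; inactive means the rest.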 The entries come from a sample that favours actives as a whole.
molecular target: Alkaline phosphatase, tissue-nonspecific isozyme (Homo sapiens) (UniProt P05186); assay: blockers of alkaline phosphatase TNAP activity – biochemical, luminescent, high phosphate acceptor level, uHTS, primary screen (AID 1135); details: purified TNAP, CDP-star luminescence, 1 M DEA; at 20 µM; active compounds read high;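 further: plate controls were DMSO wells for no effect and EDTA-quenched wells as full inhibition for full effect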
Sequence (P05186 whole entry, looked up): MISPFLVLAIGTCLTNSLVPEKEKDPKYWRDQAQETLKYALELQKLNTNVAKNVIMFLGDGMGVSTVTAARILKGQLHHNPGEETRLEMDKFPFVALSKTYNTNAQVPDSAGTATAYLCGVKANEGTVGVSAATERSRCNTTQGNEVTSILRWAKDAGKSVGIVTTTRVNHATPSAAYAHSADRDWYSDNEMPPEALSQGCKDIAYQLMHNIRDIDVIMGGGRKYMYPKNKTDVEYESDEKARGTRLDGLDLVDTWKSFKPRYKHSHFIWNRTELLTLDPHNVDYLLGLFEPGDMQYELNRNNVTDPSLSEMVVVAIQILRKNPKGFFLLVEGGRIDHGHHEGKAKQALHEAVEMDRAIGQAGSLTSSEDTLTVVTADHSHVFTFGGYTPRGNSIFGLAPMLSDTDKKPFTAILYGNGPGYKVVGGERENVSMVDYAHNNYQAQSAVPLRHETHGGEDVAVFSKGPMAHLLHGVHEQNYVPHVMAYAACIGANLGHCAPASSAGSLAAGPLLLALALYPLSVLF

inhibition, inactive:
Nc1nnnn1CC(=O)N/N=C/c1ccc(-c2cccc(Cl)c2)o1 -2.3%
O=C(CN1C(=O)/C(=C/c2ccccc2F)Sc2ccccc21)NCc1cccnc1 -4.7%
O=C(N/N=C/c1ccc([N+](=O)[O-])cc1)C(=O)N1CCCC1 1.8%
COCCCNC(=O)CNC(=S)N(Cc1cc(OC)c(OC)c(OC)c1)C1CCCC1 -4.1%
COc1ccc(/C=C/C(=O)c2cc(Br)ccc(=O)c2O)cc1 12.7%
Cc1ccc([N+](=O)[O-])c(OCCCNCC(C)O)c1 (configuration not stated) -0.7%
COc1ccc(Cl)cc1NC(=O)CN(C)Cc1ccc(OC)c(OC)c1 2.3%
Cc1cccc(NC(=O)c2ccc3nsnc3c2)c1C -1.2%
O=C(COc1ccccc1)Nc1ccc(N2CCN(C(=O)c3cccs3)CC2)cc1 -2.1%
C[C@@H](O)c1nc2ccccc2n1N -1.1%
CN(C)c1ccc(/C=N/NC(=O)C(O)c2ccc(Br)cc2)cc1 (configuration not stated) -1.9%
O=C(NCc1ccncc1)NC12CC3CC(CC(C3)C1)C2 2.3%
COc1cc2sc(C)nc2cc1C -3.9%
Oc1ccc(/C=N/N(Cc2ccccc2)c2ccccc2)cc1 -6.2%
Cc1cc(=O)oc2c1c(C)nn2-c1ccc(Cl)cc1 -6.1%
S=C(NCC1CCCO1)N1CCN(c2ccc(Cl)c(Cl)c2)CC1 (configuration not stated) -1.7%
COc1ccc(NS(=O)(=O)c2cc(NC(=O)C3CCCCC3)ccc2N2CCOCC2)cc1 0.1%
CCS(=O)(=O)C1=NSC2=NC(=O)/C(=C\c3cc(C)n(-c4cccc(OC)c4)c3C)C(=N)N21 1.7%
O=[N+]([O-])c1ccc(N/N=C2/CCCCC2c2ccccn2)c([N+](=O)[O-])c1 (configuration not stated) 4%
Cc1nnc(SCc2cccc(Cl)c2)n(N)c1=O -2.2%
Cc1ccc(-c2nc(-c3cccnc3)sc2CC(=O)Nc2ccc(C)c(Cl)c2)cc1 -1.4%
COc1cc(C2OC(c3cc(OC)c(OC)c(OC)c3)C(C)C2C)cc(OC)c1OC (configuration not stated) -2.4%
Cc1ccc(SCCC(=O)NC(C(C)C)C(C)C)cc1 -0.8%
Cc1cccc(C2=N/C(=C/c3cccs3)C(=O)O2)c1 -2.6%
Cc1ccc(NC(=O)c2sccc2C)cc1[N+](=O)[O-] 0.9%
NNC(=O)COc1ccc(C2SCCS2)cc1 -6.7%
CC(=O)c1sc(N/N=C/c2ccc(C(C)C)cc2)nc1C 13.5%
